# Laboratory results reported in PubChem BioAssay (EPA / NIEHS).
# Activity calls are given as the source filed them. How the source made its calls: active means hit-call score of the fitted dose curve at least 0.9, where 1 is the maximum; inactive means score below 0.9.
# Test: CCTE_Shafer_MEA_acute_firing_rate_mean: CCTE's Neural Acute Assay for Mean Firing Rate, Shafer Lab (AID 2284009);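 further: analyzed for loss of signal so actives lower firing rate relative to DMSO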
# How it was run: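 Primary rat cortical neurons on 16-electrode MEA wells were exposed on DIV 13 or 15 to compound (0.03-40 uM). Spike counts per recording time, averaged over electrodes, were compared between 40-min baseline and 40-min post-exposure recordings as percent change.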
SMILES,outcome,AC50
OCCCCO,inactive,
CN(C)C(=S)S,inactive,
O=C(Cc1ccccc1)OCCc1ccccc1,,0.003 µM (active)
Clc1cccc(Cl)c1Cl,inactive,
Oc1ccc(Cc2ccc(O)cc2)cc1,,0.00377 µM (active)
CCCCOC(=O)COC(=O)c1ccccc1C(=O)OCCCC,,0.0196 µM (active)
Cc1cc(C(F)(C(F)(F)F)C(F)(F)F)ccc1NC(=O)c1cccc(I)c1C(=O)NC(C)(C)CS(C)(=O)=O,,1.68 µM (active)
CC1(C)[C@H](C(=O)O[C@H](C#N)c2cccc(Oc3ccccc3)c2)[C@@H]1/C=C(\Cl)C(F)(F)F,,1.18 µM (active)
CC(C)[C@@H](Nc1ccc(C(F)(F)F)cc1Cl)C(=O)OC(C#N)c1cccc(Oc2ccccc2)c1 (stereo partly specified),,1.25 µM (active)
CC(C)(C)c1ccccc1O,,4.87 µM (active)
N#Cc1cccnc1,inactive,
